Among the data in the supplement of paper PMC4894684 are parasite growth values, retold here.

SMILES strings stand for the structures. Where a name gives a salt, the structure may show the parent alone. ± gives the standard deviation of the averaged measurements. Some results are limits rather than exact numbers.

The test deals with Toxoplasma gondii RH (in HFF). The experiment in a line: parasite growth relative to the screen mean (all compounds = 100%); higher = less inhibition of parasite growth. Particulars: 5 µM; 72 h; oxygen 21 %. The essentials: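 RH β-Gal–GFP Toxoplasma at MOI 1:5 was used to infect confluent human foreskin fibroblasts in 96-well plates within 2 h of pin-transferring compounds to 5 µM final. After 72 h at 21% O2, parasite number was determined by CPRG β-Gal assay against standard curves on the same plate. Growth is relative to the screen mean and averaged over two screens, with all compounds = 100%.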
Regarding `C=C(C)[C@H]1CN[C@H](C(=O)O)[C@H]1CC(=O)O` [Kainic acid], the parasite growth was found to be 58.7 ± 12%.
In the case of `Clc1cccc(SC2CCNCC2)n1` [Anpirtoline hydrochloride] it was 76.4 ± 27%.
In the case of `CN1[C@@H]2CC[C@H]1C[C@@H](OC(=O)c1cc(Cl)cc(Cl)c1)C2` it was 70.1 ± 18%.
In the case of `CCCN1CCC[C@@H]2Cc3n[nH]cc3C[C@H]21` [(-)-Quinpirole hydrochloride] it was 143.8 ± 1.3%; in that of `BrC1C(Br)C(Br)C(Br)C(Br)C1Br` (stereo not drawn) [1,2,3,4,5,6-Hexabromocyclohexane], 112 ± 29%; in that of `Oc1ccc2c3c1O[C@H]1c4[nH]c5c(c4C[C@@]4(O)[C@@H](C2)N(CC2CC2)CC[C@]314)C[C@@]1(O)[C@H]2Cc3ccc(O)c4c3[C@@]1(CCN2CC1CC1)[C@H]5O4` [nor-Binaltorphimine dihydrochloride], 123 ± 3.2%.
`CC(C)(C)NCC(O)COc1cccc2[nH]c(C#N)cc12` (stereo not drawn) [Cyanopindolol hemifumarate] returned a parasite growth of 130 ± 6.7%.
In the case of `CCOC(=O)c1ncc2[nH]c3ccc(OCc4ccccc4)cc3c2c1COC` it was 83.8 ± 31%; in that of `O=Cc1cn(Cc2ccc(Cl)cc2)c2ccccc12` [Oncrasin 1], 113 ± 44%; in that of `COC(=O)[C@@H](N)CCCNC(=N)N[N+](=O)[O-]` [L-NAME hydrochloride], 81.5 ± 24%.
On to `Oc1ccc2c3c1O[C@H]1c4c(c5ccccc5n4Cc4ccccc4)C[C@@]4(O)C(C2)N(CC2CC2)CC[C@]314` [N-Benzylnaltrindole hydrochloride], for which the parasite growth is less than 0%.
In turn, `Cc1[nH]c2ccc(Cl)cc2c1C1=CCNCC1` displayed a parasite growth of 129 ± 8.1%.
Then `Fc1ccc(C(OCCN2CCN(C/C=C/c3ccccc3)CC2)c2ccc(F)cc2)cc1`, with 32.9 ± 3.4%.
